For the experiment, the target named is Cruzipain (Trypanosoma cruzi) (UniProt P25779). The experiment is described as follows: Confirmation qHTS Assay for Inhibitors of Cruzain. Also: nearly all actives have a fitted effect of over 40% in size.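 As to activity change, negative = inhibition: plate controls were uninhibited enzyme control for no effect and buffer wells lacking enzyme for full effect.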 The note with it: purified cruzain, Z-FR-AMC fluorescence, 0.01% Triton. Put shortly: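 Purified cruzain, 1.5 nM, pre-incubated 15 min at room temperature with compound in 100 mM sodium acetate pH 5.5, 5 mM DTT, 0.01% Triton X-100. Then 2 uM Z-FR-AMC added; AMC fluorescence (ex 360/em 450 nm) increase over 60 s gave reaction progress.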
Cruzipain (Trypanosoma cruzi), sequence (P25779 123-467 limits assumed): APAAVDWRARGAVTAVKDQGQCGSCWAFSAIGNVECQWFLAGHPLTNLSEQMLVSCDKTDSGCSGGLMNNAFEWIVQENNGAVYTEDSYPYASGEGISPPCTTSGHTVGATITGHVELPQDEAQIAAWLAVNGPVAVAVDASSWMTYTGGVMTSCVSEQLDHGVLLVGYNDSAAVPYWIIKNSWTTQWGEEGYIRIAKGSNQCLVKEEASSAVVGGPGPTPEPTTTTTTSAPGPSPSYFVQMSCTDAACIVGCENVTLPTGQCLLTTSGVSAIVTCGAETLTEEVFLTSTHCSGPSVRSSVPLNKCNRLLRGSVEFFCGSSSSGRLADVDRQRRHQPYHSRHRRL
Background: In qHTS, concentration-response curves come from the screen itself.

The structures appear in SMILES notation. “And” between values parts separate entries of the source, which are not always exact repeats. Identical values can stand only once. Records with an inconclusive call do not appear. Values without a mark were called inactive. The source made the active and inactive calls. Calls follow the shape of the dose curve; as a rule, active = well fitted inhibition curve with a large enough effect; inconclusive = small, poorly fitted or top-dose-only effect; inactive = no such curve, though single readings can be large or run the other way.
Potency is read from the fitted curve at half-maximal effect.

As for `CC(C)(C)OC(=O)Cc1nnc(-c2cc3ccccc3[nH]2)s1`, the activity change, negative = inhibition was -10.9%.
On to `O=C1NN(c2ccc(Cl)c(Cl)c2)C(=O)/C1=C/c1cccc(OC(=O)c2cccs2)c1`, for which the Potency was 35.5 µM (active).
As to `CCCN(CCC)c1nc(C#N)nc(N(CCC)CCC)n1`, the Potency is 3.55 µM (active).
Turning to `O=C(CNC(=O)c1ccc2n[nH]nc2c1)OC(C(=O)Nc1cc(C(F)(F)F)ccc1Cl)c1ccccc1` (stereo unspecified), the Potency was 14.1 µM (active).
Consider `N#Cc1c(NC(=O)CSc2ncnc3c2cnn3-c2ccccc2Cl)sc2c1CCCC2`, for which the activity change, negative = inhibition is -1.46%.
For the molecule `O=C(NNC(=O)c1nc2ccccc2[nH]1)OCc1ccccc1`, the activity change, negative = inhibition is -7.65%.
For `O=C(COC(=O)CCSc1ccccc1Cl)Nc1ccc(F)cc1F`, the Potency is 14.1 µM (active).
As to `O=C(Cn1c(=O)oc2cc(S(=O)(=O)N3CCCCCC3)ccc21)NC1CCCCCCC1`, the activity change, negative = inhibition was -3.87%.
Consider `N#Cc1nc(Nc2cc(F)cc(F)c2)nc(Nc2cc(F)cc(F)c2)n1`, for which the Potency is 0.0794 µM (active).
On the same count and under the same terms, in the case of `CN(C)c1ccc(C(=O)NCC(=O)OC(C(=O)Nc2cc(C(F)(F)F)ccc2Cl)c2ccccc2)cc1` (stereo unspecified) it was 14.1 µM (active).
With `O=C(CNC(=O)Cc1ccccc1)NCC(=O)OCC(=O)c1cccc2ccccc12`, the activity change, negative = inhibition was -13%.
Same read-out and setting: the result for `CC(C)(C)OC(=O)NCc1nnc(C(C(=O)OCc2ccccc2)c2ccccc2)s1` (stereo unspecified) reads -11.8%; that for `O=C(Nc1cc(C(F)(F)F)ccc1Cl)[C@H](O)CCc1ccccc1`, -26.3%; that for `N#Cc1nc(Nc2ccc(C(F)(F)F)cc2)nc(NC2CCCC2)n1`, 2.22%.
On to `CCC(C)c1ccccc1OCCn1c(CCNC(=O)C2CCCCC2)nc2ccccc21` (stereo unspecified), for which the Potency is 10 µM (active).
Regarding `Cc1ccc2[nH]c(=O)c(CN(CCO)Cc3nnnn3Cc3ccccc3)cc2c1`, the activity change, negative = inhibition is -1.03%.
Take `COc1ccc(N=Cc2nc(-c3ccccc3)oc2OC(=O)c2ccccc2)cc1`: the activity change, negative = inhibition was -22%.
For the molecule `O=[N+]([O-])c1ccccc1S(=O)(=O)NCC1CCC(CNCC2CCc3ccccc3C2)CC1` (stereo unspecified), the activity change, negative = inhibition was -5.24%.
On the same count and under the same terms, in the case of `COC(=O)CCC(C)C1CCC2C3C(O)C[C@@H]4CC(O)CC[C@@]4(C)C3CC(O)[C@]12C` (stereo partly specified) it was -0.647%.
For the molecule `COc1ccc(C)cc1NC(=O)C(OC(=O)CNC(=O)c1ccccc1)c1ccccc1` (stereo unspecified), the Potency is 8.91 µM (active).
As to `O=C(NC(=S)Nc1cccc(Cl)c1N1CCCC1)c1ccc(-c2cccc([N+](=O)[O-])c2)o1`, the activity change, negative = inhibition was -8.07%.
Turning to `CC(C)(C)OC(=O)Cc1nnc(-c2nc3ccccc3[nH]2)o1`, the activity change, negative = inhibition is -0.371%.
With `Cc1ccc2[nH]c(=O)c(CN(Cc3cccs3)Cc3nnnn3Cc3ccco3)cc2c1`, the activity change, negative = inhibition was -23%.
With `O=c1cc(-c2ccccc2F)nc(-c2ccccc2F)o1`, the activity change, negative = inhibition is -25.6%.
On to `CC(C)C[C@H](N)c1nnc(S(=O)(=O)Cc2cccc(F)c2)o1`, for which the Potency is 15.8 µM (active).
Regarding `COc1ccc(C(F)(F)F)cc1NC(=O)C(OC(=O)CNC(=O)c1ccccc1)c1ccccc1` (stereo unspecified), the Potency was 14.1 µM (active).
In the case of `C/C(CC(=O)Nc1cc(Cl)ccc1Cl)=N\NC(N)=S`, the Potency is 1.12 µM (active).
Same read-out and setting: in the case of `O=C(COC(=O)CNC(=O)c1ccccc1Cl)Nc1cc(C(F)(F)F)ccc1Cl` it was 3.55 µM (active); in that of `Cc1ccccc1OCC(=O)NCC(=O)OCC(=O)c1ccc2ccccc2c1`, 14.1 µM (active).
`O=C(COC(=O)CNC(=O)C1CCCCC1)NC1CC1`: the Potency was 15.8 µM (active).
Still for that read-out and setting: in the case of `CCC(C)NC(=O)c1ccc2nc(-c3ccco3)c(-c3ccco3)nc2c1` (stereo unspecified) it was 7.08 µM (active).
For the molecule `CC(C)(C)OC(=O)NCc1nnc(-c2nc3ccccc3[nH]2)o1`, the activity change, negative = inhibition is -4.26%.
Turning to `CCn1nc(-c2ccc(C)cc2)nc2c(=O)n(C)c(=O)nc1-2`, the Potency was 2.82 µM (active).
Take `O=C(Cn1cc(CNCc2ccccc2)nn1)Nc1cc(C(F)(F)F)ccc1Cl`: the activity change, negative = inhibition is 3.4%.
Same read-out and setting: in the case of `O=C(Cn1cc(CNC(=O)C2CCCCC2)nn1)Nc1cc(C(F)(F)F)ccc1Cl` it was 0.597%.
Consider `Cc1ccc(-c2c3c(=O)n(C)c(=O)n(C)c3cn2-n2cnnc2)cc1`, for which the Potency is 25.1 µM (active).
On to `COc1ccc(-c2cc(C#N)nc(N3CCN(C)CC3)n2)cc1`, for which the activity change, negative = inhibition is -11.8%.
With `N#Cc1nc(N)nc(N2CCCCC2)n1`, the Potency was 7.94 µM (active).
In the case of `N#Cc1nc(NCC(F)F)c2ncn(-c3cccc(Cl)c3)c2n1`, the Potency was 0.0891 µM (active).
On to `Cc1ccccc1C(=O)NCC(=O)OC(C(=O)Nc1cc(C(F)(F)F)ccc1Cl)c1ccccc1` (stereo unspecified), for which the Potency is 12.6 µM (active).
Consider `CC1CCN(c2oc(-c3cccc4ccccc34)nc2C#N)CC1`, for which the activity change, negative = inhibition is -40.4%.
Consider `CCn1cnc2c(NCCc3cccnc3)nc(C#N)nc21`, for which the Potency is 10 µM (active).
Turning to `CN(C)CCCNS(=O)(=O)c1ccc(N2CCC(c3ccc(Cl)cc3)=N2)cc1`, the activity change, negative = inhibition was -28.4%.
Turning to `O=C(CNC(=O)c1ccc(-c2ccccc2)cc1)OC(C(=O)Nc1cc(C(F)(F)F)ccc1Cl)c1ccccc1` (stereo unspecified), the activity change, negative = inhibition is -19.3%.
In the case of `Cn1nc(-c2ccc(Cl)cc2)nc2c(=O)n(C)c(=O)nc1-2`, the Potency was 0.891 µM (active).
For the molecule `O=C(CNC(=O)c1ccccc1)OCC(=O)c1cccc2ccccc12`, the activity change, negative = inhibition was -21.8%.
Same read-out and setting: the result for `C=Cc1nc(Nc2cc(F)cc(F)c2)nc(NC2CCCC2)n1` reads -5.68%.
On to `N#Cc1nc(Nc2ccccc2)nc(NC2CCCCC2)n1`, for which the Potency was 1.41 µM (active).
For the molecule `O=C(Nc1ccc(O)c(-c2nc3ccccc3o2)c1)C1(c2ccc([N+](=O)[O-])cc2)CCCC1`, the activity change, negative = inhibition was -1.92%.
For `N#Cc1nc(N2CCCC2)nc(N(c2ccccc2)c2ccccc2)n1`, the Potency was 1 µM (active).
Still for that read-out and setting: in the case of `C=C(C)C(=O)OC1(C(F)(F)F)Oc2cc(C)ccc2NC1=O` (stereo unspecified) it was 14.1 µM (active).
Regarding `CCOc1ccc(-c2nn3c(-c4cc(-c5ccccc5)n[nH]4)nnc3s2)cc1`, the activity change, negative = inhibition was -7.68% and -5.69%.
For the molecule `CCNc1nc(C#N)nc(N2CCOCC2)n1`, the Potency was 10 µM (active).
As for `COc1ccccc1-c1nn2c(-c3cc(-c4ccccc4)n[nH]3)nnc2s1`, the activity change, negative = inhibition was -18.8%.
With `N#CN1CCC(N[S+](=O)([O-])c2cccc(F)c2)CC1`, the activity change, negative = inhibition is -1.96%.
As for `CCC(C(=O)NC1CCCCC1)n1c(SCc2ccc(F)cc2)nc2ccncc21` (stereo unspecified), the Potency is 4.47 µM (active).
With `N#CN1CCC(NS(=O)(=O)c2cccc(C(F)(F)F)c2)CC1`, the activity change, negative = inhibition is 0.31%.
As for `O=C(NCCc1nc2ccccc2n1Cc1ccccc1F)c1ccc(F)cc1`, the Potency was 1.58 µM (active).
The same measure, in the same setting: in the case of `CCCNc1nc(C#N)nc(Nc2ccccc2)n1` it was 0.794 µM (active); in that of `N#Cc1nc(NC2CCCC2)c2ncn(-c3cc(F)cc(F)c3)c2n1`, 0.316 µM (active).
For the molecule `CC(C)(C)OC(=O)Cc1nnc(-c2cc3ccccc3[nH]2)o1`, the activity change, negative = inhibition was 0.423%.
With `O=C(NCC1CC1)c1ccc2nc(-c3ccoc3)c(-c3ccoc3)nc2c1`, the activity change, negative = inhibition is -15.5%.
Same read-out and setting: in the case of `O=C(Nc1cc(C(F)(F)F)ccc1Cl)C(O)Cc1ccccc1` (stereo unspecified) it was -18.4%.
For the molecule `O=C(NCCc1nc2ccccc2n1CCCOc1ccccc1)C1CCCCC1`, the Potency is 2.24 µM (active).
For `N#Cc1nc(N)nc(N(c2ccccc2)c2ccccc2)n1`, the Potency is 3.55 µM (active) and 3.16 µM (active).
With `CC(C)N(CCC(=O)c1ccc2ccccc2c1)Cc1ccccc1`, the Potency is 31.6 µM (active).
Still for that read-out and setting: the result for `O=C(COc1ccc(F)cc1)NCCc1nc2ccccc2[nH]1` reads 0.199 µM (active).
With `O=C(c1ccc(OCCN2CCCCC2)cc1)c1c(-c2ccc(O)cc2)sc2cc(O)ccc12`, the activity change, negative = inhibition was -21.2%.
For the molecule `COc1cc(Cl)c(C)cc1NC(=O)C(OC(=O)CNC(=O)c1ccccc1)c1ccccc1` (stereo unspecified), the Potency was 31.6 µM (active).
On the same count and under the same terms, in the case of `CN1N/C(=C\c2ccccc2)N=C2C(=O)N(C)C(=O)N=C21` it was 1.12 µM (active); in that of `O=C1/C(=C/c2ccco2)CCc2ccccc21`, 2.51 µM (active); in that of `CCNc1nc(C#N)nc(N2CCCCC2)n1`, 5.01 µM (active).
On to `O=C(COC(=O)CNC(=O)c1ccccc1Cl)Nc1ccccc1Cl`, for which the Potency was 3.55 µM (active).
For the molecule `COc1ccc(OCCCn2c(CCNC(=O)C3CCCCC3)nc3ccccc32)cc1`, the Potency was 1.41 µM (active).
As to `c1ccc2cc3c(NCCN4CCOCC4)ccnc3cc2c1`, the activity change, negative = inhibition is -21.6%.
Turning to `CSc1nc(N(CCO)CCO)c2sc3nc(-c4ccco4)c4c(c3c2n1)CCC4`, the Potency is 11.2 µM (active).

Values taken from PubChem BioAssay AID2158 (National Center for Advancing Translational Sciences (NCATS), 2009).
